Assay outcomes (PubChem)
Compounds with a hit are over-represented: about 2.3% of the library has one in this group of screens.
Mcl1 Bid PPI: Mcl-1/Bid interaction inhibition; AID 1021; inhibition, % at 21.7 µM; TR-FRET Mcl-1/Bid-Dy647 peptide binding, 1536-well; 0.97% of 220,000 active;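 active = compounds that cut the binding signal by more than half at the single screening dose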;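 also: His-tagged Mcl-1 with europium anti-His antibody binding Bid BH3 peptide; 0% = Mcl-1 plus peptide wells and 100% = peptide-only wells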
Mcl1 Noxa PPI: Mcl-1/Noxa interaction inhibition; Q07820; TR-FRET Mcl-1/Noxa peptide binding, 2 h; inhibition, % at 21.7 µM; 1.5% of 220,000 active; AID 1022;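 active = compounds that cut the protein-peptide binding signal by more than 50% relative to plate controls in a single-dose test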;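 also: His-tagged Mcl-1 with rhodamine Noxa BH3 peptide and terbium anti-His antibody; 0% = Mcl-1 plus Noxa peptide wells and 100% = peptide-only wells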
GLD-1 TGE inh: GLD-1-TGE RNA interaction inhibition (C. elegans) | purified GLD-1 + fluorescein TGE RNA, fluorescence polarization | 0.44% of 320,000 active | inhibition, % at 5.96 µM | Q17339;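 active = percent inhibition above a per-plate cutoff, the plate mean of test compounds plus 3 SD, cut at about 30% in these data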;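 also: 0% = DMSO wells with GLD-1 and probe and 100% = wells lacking GLD-1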
Target sequence (Q17339 whole entry, looked up): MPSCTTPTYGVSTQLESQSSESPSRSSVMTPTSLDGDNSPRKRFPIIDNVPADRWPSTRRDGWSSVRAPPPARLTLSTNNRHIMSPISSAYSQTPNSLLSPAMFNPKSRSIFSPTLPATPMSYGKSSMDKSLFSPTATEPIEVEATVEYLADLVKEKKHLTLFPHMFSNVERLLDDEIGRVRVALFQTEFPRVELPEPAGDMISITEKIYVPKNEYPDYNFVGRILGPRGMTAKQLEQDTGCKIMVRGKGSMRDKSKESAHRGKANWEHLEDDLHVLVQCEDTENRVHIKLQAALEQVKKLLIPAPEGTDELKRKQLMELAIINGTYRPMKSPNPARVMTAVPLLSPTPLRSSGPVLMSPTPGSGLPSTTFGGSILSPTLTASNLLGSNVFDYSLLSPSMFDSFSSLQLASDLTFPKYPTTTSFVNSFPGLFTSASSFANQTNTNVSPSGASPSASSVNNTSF
MCL1-BIM inh: MCL1-BIM-BH3 interaction inhibition (human) | Q07820 | GST-MCL1 / FITC-Bim-BH3 fluorescence polarization | inhibition, % at 10.9 µM | 0.68% of 320,000 active;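 active = inhibition above the mean inhibition of all tested compounds plus 3 SD, set per campaign, cut at about 40% in these data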;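 also: 0% = DMSO wells and 100% = unlabeled Bim-BH3 peptide control; higher means more loss of mP so more displacement of Bim peptide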
BCLXL inh: blocks human Bcl-xL binding to Bim BH3 peptide. Q07817. inhibition, % at 10.9 µM. 0.7% of 320,000 active. GST-Bcl-xL / FITC-Bim BH3 peptide fluorescence polarization. AID 2129;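 active = inhibition above the mean of all tested compounds plus 3 SD, cutoff set per campaign, cut at about 30% in these data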;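 also: 0% = DMSO wells and 100% = unlabeled Bim-BH3 peptide competitor; inhibitors lower millipolarization by displacing the labeled peptide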
Target sequence (Q07817 whole entry, looked up): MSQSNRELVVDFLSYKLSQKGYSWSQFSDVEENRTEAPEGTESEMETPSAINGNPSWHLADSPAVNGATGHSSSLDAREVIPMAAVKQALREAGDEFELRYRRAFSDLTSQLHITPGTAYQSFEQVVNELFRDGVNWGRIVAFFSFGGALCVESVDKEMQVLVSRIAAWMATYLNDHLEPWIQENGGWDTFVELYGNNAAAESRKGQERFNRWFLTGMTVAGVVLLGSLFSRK
Bim-Mcl-1: inhibitors of Bim-Mcl-1 interaction, human; Q07820; Bead-based flow cytometry, Bim peptide-Mcl-1 binding; inhibition, % at 10 µM; 0.1% of 190,000 active; AID 1009; in the data active = inhibition above about 40%;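 also: 0% = no compound tracer wells and 100% = peptide blocker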
* = called active by the depositor; / = not tested or not shown.

SMILES | Mcl1 Bid PPI | Mcl1 Noxa PPI | GLD-1 TGE inh | MCL1-BIM inh | BCLXL inh | Bim-Mcl-1
COc1cc(CNc2ccc(N3CCCC3)cc2)ccc1OCc1ccccc1F | -106.4 | 57.0* | 9.9 | 8.5 | 4.2 | 1.0
CCc1cc2c(=O)c(-c3nc4ccccc4n3C)c(COCC(=O)O)oc2cc1O | -15.3 | 11.2 | 2.0 | 2.6 | 1.5 | -2.0
CN(C)c1ccc2c3c(cccc13)C(=O)N(c1ccccc1)C2=O | -13.9 | 0.6 | 68.7* | 77.0* | 80.7* | -2.0
CCOc1ccc(C(=O)Nc2cc(NC(=O)c3ccc(OCC)c(Cl)c3)cc(C(=O)O)c2)cc1Cl | 5.0 | 83.5* | / | / | / | -2.0
Cc1ccc(C2C(C#N)=C(N)Oc3c2sc2ccccc32)o1 (centres undefined) | -12.9 | 73.9* | 13.2 | 11.6 | 10.0 | 7.0
COc1ccc(CCNC(=O)c2ccc3nc(-c4ccco4)c(-c4ccco4)nc3c2)cc1OC | 17.7 | 99.3* | 3.4 | 30.9 | 21.4 | 8.0
O=C(Cn1c(=O)n(Cc2ccco2)c(=O)c2c3c(sc21)CCCC3)Nc1ccccc1 | 0.5 | -22.8 | -2.7 | -3.6 | -1.0 | -3.0
Cn1nc(C(=O)OCC(=O)c2ccc(Br)cc2)c2ccccc2c1=O | / | / | 5.2 | -18.5 | -4.7 | /
Cc1cccc(Nc2cc(C)c3c(O)cccc3n2)c1C | -5.1 | 53.3* | 3.6 | 0.5 | 2.6 | 0.0
Cc1ccc(/C=C2\Oc3c(ccc(O)c3CN3CCN(C)CC3)C2=O)cc1 | -0.1 | -12.9 | 4.3 | 42.0* | 46.1* | 0.0
COc1ccc(NC(=O)Nc2c(O)ccc3ccccc23)cc1 | / | / | -2.6 | 21.9 | 30.3* | /
CCOC(=O)c1sc(NC(=O)c2ccncc2)c(C#N)c1C | 8.3 | 54.2* | 3.4 | 9.0 | 6.4 | 7.0
O=S(=O)(Nc1nc2ccc(Cl)cc2s1)c1cccs1 | / | / | -3.1 | 3.6 | 7.7 | /
Cc1ccccc1-c1cc2nc(C)c(Cl)c(=O)n2[nH]1 | / | / | -1.6 | 0.6 | 2.4 | /
Cn1c(SCC(=O)Nc2ccc3nc(SCC(=O)N4CCCC4)sc3c2)nnc1-c1ccccc1 | 35.2 | 97.1* | -0.4 | 28.7 | 10.8 | -8.0
CC(=O)N1CCc2c(sc(NC(=O)C3CCCCC3)c2C(N)=O)C1 | / | / | 56.7* | 15.0 | 13.4 | /
Cc1ccc(-c2cc(C(=O)NC3=NCCS3)c3cc(Br)ccc3n2)o1 | 51.3* | 102.0* | -1.1 | 23.6 | 13.0 | 8.0
Cc1ccc(NC2CCCCC2NS(=O)(=O)c2ccccc2)c(C)c1 (centres undefined) | / | / | 0.5 | 5.1 | 3.6 | /
COc1cc(-c2nnc3n2CCCCC3)cc(OC)c1OC | / | / | 6.8 | 1.3 | 0.5 | /
CN(C)C(=O)c1cccn1-c1ncc(C(F)(F)F)cc1Cl | -8.2 | 2.8 | -7.6 | 0.9 | 3.8 | -2.0
O=S(=O)(c1ccc2ccccc2c1)N1CCOCC1 | / | / | 1.0 | -2.3 | 1.2 | /
CCc1c(C)sc2nc3c(C(=O)N4CCOCC4)cc(C(=O)c4cc(F)ccc4O)cn3c(=O)c12 | -13.2 | -3.2 | 2.8 | -2.5 | 6.8 | 1.0
O=c1c(N=Nc2ccc(O)cc2)c(-c2ccccc2)[nH]n1-c1ccc([N+](=O)[O-])cc1 | 59.6* | 71.1* | 9.4 | -3.6 | -2.5 | 0.0
O=C(NCc1ccco1)c1cccn2c(=O)c3cc4ccccc4cc3nc12 | 93.8* | 47.2 | / | / | / | 3.0
C[C@H](CO)N1C[C@H](C)[C@@H](CN(C)S(C)(=O)=O)Oc2ccc(NC(=O)Nc3ccccc3)cc2C1=O | / | / | 6.3 | / | / | /
SMILES | Mcl1 Bid PPI | Mcl1 Noxa PPI | GLD-1 TGE inh | MCL1-BIM inh | BCLXL inh | Bim-Mcl-1
CC[C@H]1CCCCc2ccccc2[C@@H](C(=O)C[C@@H](O)CC(C)=O)OC1=O | / | / | -0.8 | / | / | /
O=S(=O)(c1ccc(-c2ccon2)s1)N1CCN(c2ccncc2)CC1 | -13.5 | 71.6* | -4.5 | 0.4 | -4.1 | /
O=C1Nc2ccccc2/C1=N/N=C/c1ccc(-c2ccc([N+](=O)[O-])cc2)o1 | 88.6* | 79.8* | / | / | / | 10.0
O=C(O)C(Cc1ccccc1)N1C(=O)/C(=C/C=C/c2ccco2)SC1=S (centres undefined) | 98.1* | 101.7* | / | / | / | /
O=C(O)c1ccccc1NC(=O)c1ccccc1Nc1ccccc1 | / | / | -1.2 | 11.6 | 9.4 | /
CCOC(=O)c1c(NC(=O)Cc2ccccc2)sc2c1CCN(C)C2 | / | / | -5.2 | -6.6 | -2.5 | /
O=C(OCC(=O)N1CCCC1=O)c1nc(Cl)c(Cl)c(Cl)c1Cl | / | / | 11.5 | 12.0 | 3.5 | /
COc1ccc(S(=O)(=O)Nc2ccccc2)cc1 | / | / | -7.0 | 1.8 | 2.5 | /
COc1cc(CN2CCC(N3CCC(C(=O)N4CCCC4)CC3)CC2)cc2c1OCO2 | -19.0 | -11.1 | 1.5 | -0.2 | 4.1 | -2.0
NC(=S)N/N=C/c1ccc(-c2ccc([N+](=O)[O-])cc2)o1 | -14.1 | 52.0* | 2.4 | -78.5 | -39.0 | 0.0
CCNc1ccc(Br)cc(C(=O)/C=C/c2c(Cl)cccc2Cl)c1=O | 46.3 | 102.3* | -15.0 | -50.2 | -22.1 | 3.0
Nc1cc([N+](=O)[O-])ccc1Nc1ccc(O)cc1 | -234.4 | 71.9* | 1.9 | 23.7 | 6.2 | /
O=C(Nc1n[nH]c(C(F)(F)F)n1)C1CC1 | -3.7 | 3.7 | 6.1 | 5.0 | -1.0 | 43.0*
O=C(c1cc2sccc2n1Cc1ccc(F)cc1)N1CCN(c2nc3ccccc3s2)CC1 | -16.4 | -6.2 | -3.0 | 5.5 | 78.5* | 3.0
COc1ccc(OC)c(NC(=O)CCN2CCN(c3ccccc3OC)CC2)c1 | / | / | 1.5 | 11.3 | 1.2 | /
Cc1ccc(NC(=O)CSc2nnc(Cc3csc(C)n3)o2)c(C)c1 | / | / | -0.8 | -7.5 | -6.2 | /
Cc1cc([N+](=O)[O-])ccc1NC(=O)CSc1nncn1-c1cccnc1 | / | / | 0.5 | 6.5 | 3.4 | /
C=CCN(c1ccc(C(=O)NCCSc2ccccc2)cc1)S(C)(=O)=O | / | / | 3.0 | -3.4 | 0.9 | /
CCc1nnc(SCC(=O)Nc2nc(C)c(C(=O)N(C)C)s2)n1CC | / | / | 7.1 | 2.6 | -1.6 | /
COc1ccc(C(=O)NCCS(=O)(=O)NCc2ccccc2OC)cc1 | / | / | -3.4 | -7.8 | -5.8 | /
CCN1/C(=C/c2ccc3cc(C)ccc3[n+]2CC)Sc2cc(C)c(C)cc21 | -27.8 | 12.0 | / | / | / | 30.0
N#CC1=C(N)N2C(=C(C#N)C1c1ccc(Br)cc1)Nc1ccccc12 (centres undefined) | 51.3* | 49.8 | -2.2 | -17.1 | -1.4 | -5.0
O=C(N/N=C/C=C/c1ccc([N+](=O)[O-])cc1)c1cccs1 | 76.1* | 62.5* | -22.2 | 13.1 | 0.0 | 3.0
COc1ccc(CNC(=O)CNC(=O)N2CC(=O)Nc3ccccc32)cc1 | / | / | 3.3 | 4.5 | 6.6 | /
O=[N+]([O-])c1cccc(S(=O)(=O)Nc2nc3ccccc3nc2Nc2cccc(S(=O)(=O)N3CCCCC3)c2)c1 | 98.8* | 73.4* | / | / | / | -8.0
N#Cc1cc(C(=O)c2cc(F)ccc2O)cn(-c2nccs2)c1=O | -40.6 | 26.9 | 10.8 | -0.8 | 38.2* | 0.0
Cc1ccccc1-c1nnc(CN2CCC(C)CC2)o1 | / | / | 37.2* | 6.9 | -0.3 | /
CCOC(=O)c1sc(NC(=O)Nc2ccc(Cl)cc2)cc1C | 7.2 | 100.0* | 11.5 | -5.0 | -2.1 | 2.0
COc1cccc(NC(=O)CNC(=O)N2CC(=O)Nc3ccccc32)c1 | / | / | 0.7 | 7.8 | 44.1* | /
